# Test results: ChEMBL document CHEMBL4513216, “Probing the Open Global Health Chemical Diversity Library for Multistage-Active Starting Points for Next-Generation Antimalarials” (ACS Infect Dis, 2020)
# The campaign covered roughly 69,000 compounds. About 8,600 (12%) showed an effect of 50% or more. The sample holds strong results, similar compounds and a random draw of the others, so the mix is not that of the screen.
# Tested on: Plasmodium berghei
# Test: Screen against P. berghei liver stage (PbLuc), transformed with Luciferase, at 10uM
# Format: functional, HepG2
# Conditions: tested at 10 uM
row,SMILES,INHIBITION [%]
1,c1ccc(CCN2CCn3cc(Cn4cccn4)nc3C2)cc1,24.9
2,CC1CCN(C(=O)C2CCN(c3ccc(Cl)cc3C#N)CC2)CC1,41
3,C[C@@H](NC(=O)c1cnccn1)c1c(-c2ccc(Cl)cc2)noc1C(=O)O,26
4,CC(=O)N(C)c1nc(CN2CCN(c3nccs3)CC2)cs1,38.3
5,CCN(C(=O)Nc1cc(C)on1)C(C)c1cccc(O)c1 (centres undefined),-2.43
6,Cc1cc(Br)c(O)c(-c2nc(N3CCCCC3)sc2C)c1,64.9
7,FC(F)(F)c1ccnc(N2CCCN(Cc3ccccn3)CC2)n1,-1.7
8,Cc1noc(-c2cccnc2N(C)Cc2cc(C)on2)n1,50.8
9,O=C(Cc1ccc(F)cc1)NCCNCc1cccc(O)c1,5.9
10,CN(CCN1CCOCC1)S(=O)(=O)CC1CCCC1,38.7
11,CN(Cc1noc(C2CC2)n1)C1CCN(CCS(C)(=O)=O)C1 (centres undefined),-24.2
12,CC(C)OCc1ncn2c1CN(Cc1ccc(F)cc1)CCC2,9.67
13,COC(=O)CCC(=O)N1CCC2(CN(Cc3ccccc3)C2)C1,5.56
14,Fc1cccc(NCc2ncc[nH]2)c1,10.3
15,Cc1nn(C)cc1C(=O)N1CCCC(n2nnc3cc(F)ccc32)C1 (centres undefined),-3.31
16,O=C(O)c1ccc(Cc2cccc(F)c2)nc1,3.48
17,O=C(Cc1cccc(O)c1)NCCCNC(=O)c1cccc(F)c1,8.64
18,COc1ccc2cc(CN(C)CCN3CCCCC3=O)c(=O)[nH]c2c1,-15.1
19,Cc1cccc(OCCNC(=O)CN2CCCC2c2noc(C)n2)c1 (centres undefined),6.905
20,c1ccc(CNCC2Cn3nnc(-c4ccncc4)c3CO2)nc1 (centres undefined),64.5
21,COCC(=O)NCCCn1ncc2c(C)cccc21,20.1
22,N#Cc1ccc(OCCNCCn2cccn2)cc1,27.6

row,SMILES,INHIBITION [%]
1,Cc1n[nH]c(C)c1CC(=O)NCCc1ccccc1,52.5
2,c1nc2n(c1CN1CCOCC1)CCN(C1CCOC1)CC2 (centres undefined),-52.3
3,COCCNc1ccc(CNC(=O)Nc2cn[nH]c2)cc1,6.14
4,Cc1cccc(CN2CCc3[nH]nc(C(=O)N4CCOCC4)c3C2)n1,65.9
5,CCN(CCNS(=O)(=O)N1CCOCC1)C(=O)OC(C)(C)C,41.3
6,Cc1ccc(CN2CCN(C(=O)c3ccccc3O)C(C)C2=O)cc1 (centres undefined),37.6
7,CN(C)C1COC2(CCN(Cc3ccncc3)CC2)C1 (centres undefined),29.9
8,CS(=O)(=O)N1C[C@H]2CNC[C@@]2(C(=O)NCCOc2ccccc2)C1,18.6
9,Cc1noc(C)c1-c1cncc(C2CCCN2Cc2cncnc2)n1 (centres undefined),22.2
10,O=C(NC1CCCC1)N1C[C@H]2CN(c3ccncc3)C[C@@]2(C(=O)O)C1,28.7
11,Cc1ccc(F)c2c1N(C(=O)Cc1c(C)nn(C)c1C)CCC2,-19.1
12,CC(C)Nc1cc(N2CCN(Cc3ccccc3)C(CCO)C2)ncn1 (centres undefined),9.06
13,O=C(NC[C@H]1OC[C@@H](NC2CCOCC2)[C@@H]1O)Nc1ccccc1,51
14,O=C(NCCc1nncn1C1CC1)c1cnn(Cc2ccccc2)c1,4.13
15,COCCNCc1cc2ccc(C)c(C)c2[nH]c1=O,1.475
16,O=c1[nH]c2c(-c3ccccn3)nsc2c(=O)n1CC1CC1,7.3
17,Cn1cc(CCNC(=O)CCc2ccc3c(c2)OCO3)cn1,31.3
18,COc1ccc(CN2C[C@@H]3OCCN(CC4CCCO4)[C@@H]3C2)cc1 (some centres undefined),27.9
19,CCSC(C)C(=O)N1CCC(c2nn(C)c(=O)n2-c2ccccc2)CC1 (centres undefined),63.7
20,Cc1ccc(C(=O)N2CC[C@@]3(C[C@@H](NS(C)(=O)=O)CCO3)C2)s1,50.9
21,Cc1nc(NC(=O)c2c(-n3cnnn3)sc3c2CCC3)sc1C,93.7
22,O=C(CCn1ccc2cc(Br)ccc21)/N=c1\[nH]nc(C2CCCO2)s1 (centres undefined),35.1

row,SMILES,INHIBITION [%]
1,O=C(NCCCn1cccn1)N1CCCC1c1ccncc1 (centres undefined),9.3
2,Cc1ccc(OCC(=O)NS(=O)(=O)c2cccnc2)cc1C,1.48
3,CC(=O)N1N=C(c2ccccc2)OC1C(=O)NCCN(C(C)C)C(C)C (centres undefined),30.3
4,CC(C)(C)c1n[nH]c(C2CN(C(=O)CCCn3cccn3)CCO2)n1 (centres undefined),17
5,O=C(C1CCCN(CCc2ccc3c(c2)CCO3)C1)N1CCCC1 (centres undefined),6.11
6,CN(C)c1nc(N)nc(CN2CCC(c3nc4ccccc4o3)CC2)n1,45.4
7,Cc1nn(C)c(C)c1-c1ccnc(N(C)Cc2noc(C(C)C)n2)n1,4.35
8,CCOc1nc2cnccc2n(CC(=O)Nc2ccccc2OC)c1=O,-1.45
9,CCCS(=O)(=O)N1CCN(c2ccc3nnc(CC)n3n2)CC1,-37.2
10,Clc1ccc(OCCc2cc(C3CCN(c4ncccn4)C3)n[nH]2)cc1 (centres undefined),36.22
11,COc1cc(F)ccc1N(C)Cc1ccncc1,-24.9
12,O=C(CN1CCOc2ccccc2C1)N1Cc2cnn(CCO)c2C1,71.5
13,CN(CCc1ccccn1)C(=O)c1cccs1,50.8
14,CC(C)c1cc(NC(=O)CNC2CCCN(c3cccnn3)C2)on1 (centres undefined),42.9
15,CCN(C)C(=O)Nc1cc(F)c(OC)cc1F,14.9
16,O=C1CCCN1CCCNCc1cc(O)c2cccc(Cl)c2n1,-13.4
17,N#CC1(C(=O)N2CCOC(c3ccc(Cl)cc3)C2)CCCC1 (centres undefined),57.1
18,CCN(CC1CCOC1)C(=O)c1cc(OC)c2c(c1)OCCO2 (centres undefined),30.9
19,CNc1oc(COc2ccc3c(c2)OCO3)nc1C#N,41.5
20,CC(C)c1nc(CNC2CCCN(c3cccnn3)C2)no1 (centres undefined),78.2
21,Cc1cccc(C2(NC(=O)CCN3C(=O)CCC3=O)CCCC2)c1,28.7
22,NC(=O)[C@H]1CCCN(c2nccc(-c3ccncc3)n2)C1,10

row,SMILES,INHIBITION [%]
1,O=C(NC1CCCc2nc(N3CCCCC3)ncc21)C1CCCC1 (centres undefined),40
2,CN(C1CCc2ccccc2C1)S(C)(=O)=O (centres undefined),53.5
3,CCN(Cc1nc(COC)no1)C(=O)CCn1c(C)cc2ccccc21,36.7
4,Cc1cc(N2CCCCC2)c(C#N)c(C)n1,25.2
5,CN1CCCN(c2ccc(F)cc2CNC(=O)c2ccsc2)CC1,79.7
6,Cc1nn(C(C)C)cc1S(=O)(=O)N(C)Cc1nonc1C,11.8
7,CC(=O)c1ccc(OCC(=O)c2cccn2C)cc1,-175
8,c1cncc(-c2noc(CNC3CCc4ncnn4C3)n2)c1 (centres undefined),29.4
9,Cc1csc(CN2CCC[C@]3(C[C@H](OCC4CC4)CO3)C2)n1,1.48
10,c1ncc2c(n1)CN(CC1CCCCO1)CC2 (centres undefined),87.1
11,Cc1nc(NC(=O)c2c(-n3cnnn3)sc(C)c2C)sc1C,92.5
12,CCCc1nnc(N2C[C@@H](C)[C@@](C)(O)C2)s1,9.96
13,Cc1noc(CNC(=O)N2CCN(c3nc(C)c(C)s3)CC2)n1,10.5
14,CC(C)CC(NC(=O)c1ccco1)c1nc2cccnc2n1C (centres undefined),48
15,Cn1ncc2cnn(CC(O)COCc3ccccc3Cl)c2c1=O (centres undefined),-30.1
16,O=C(NCCC1CCCCO1)c1cc(COc2ccccc2F)[nH]n1 (centres undefined),25.4
17,CN(Cc1nc2ccccc2o1)CC1CCCN1c1cccnn1 (centres undefined),55
18,CS(=O)(=O)N1CCO[C@@H]2CN(C(=O)Cc3cccs3)CC[C@@H]2C1,16.8
19,COCC1CN(Cc2ccc(C)o2)Cc2nnn(CC3CC3)c21 (centres undefined),-8.19
20,CC(=O)N1CCC(N[C@@H]2CC[C@@H]2NS(=O)(=O)c2cccnc2)CC1,46.9
21,CN1CC=C(c2noc(CCC(=O)N3CCc4ccccc4C3)n2)CC1,77.2
22,O=C(O)CCN(Cc1ccc(F)c(F)c1)C(=O)C1CC1,40.1

row,SMILES,INHIBITION [%]
1,Cc1ccc(CN2CCC3(CC2)CCN(Cc2ccco2)CC3)cc1,-13.7
2,CCOCC(=O)Nc1nccn1Cc1ccc(Br)cc1,45.2
3,Cc1ocnc1C(=O)N1CC[C@@]2(O)CCN(C(=O)N3CCCC3)C[C@H]2C1,36.5
4,O=C(CSC(F)(F)F)N1CCC2(CCCN(C3CCOCC3)C2=O)C1 (centres undefined),-36.6
5,CCOC(=O)N1[C@@H](c2ccco2)[C@@H](C(=O)NC)C[C@]12CCCCNC2=O,42.7
6,Cc1noc(-c2ccnc(Oc3ccccc3CN3CCCCC3)c2)n1,56.3
7,CN(c1ccc(C(C)(C)C)cc1)S(=O)(=O)c1cc(C(=O)O)cs1,20.6
8,Cc1cc(C)n2c(CCCNS(=O)(=O)c3ccccc3)nnc2n1,34.6
9,c1cn(-c2cnc(C3CCCNC3)cn2)cn1 (centres undefined),24.4
10,CC(C)c1nnc2n1CCN(C(=O)c1ccnc(N(C)C)c1)C2,42
11,Cc1ccc(CNC2CCc3[nH]c(=O)ccc3C2)cc1C (centres undefined),40.1
12,Cc1cnc(N2CCC3(CCCN3C(=O)c3ccco3)CC2)nc1,60.5
13,CC(C)(C)Oc1ccncc1NCc1cscn1,70.3
14,CN1CCC(N2CC[C@@H]3[C@@H](CCC(=O)N3CCC3=CCCCC3)C2)CC1,33.9
15,O=C(Nc1ccncc1)N(CCO)Cc1ccsc1,-42.2
16,CC(=O)c1c(C)nn(S(=O)(=O)c2ccc(F)cc2)c1C,53.8
17,CN(C)C(=O)c1cn[nH]c1C1CCCN1Cc1c[nH]cn1 (centres undefined),18.4
18,COC(=O)c1cccc(C(=O)N2CCN(C(=O)N(C)C)CC2(C)C)c1,68.6
19,CN(C)S(=O)(=O)N1CCCC(C)(c2ncc(C(N)=O)s2)C1 (centres undefined),23.9
20,Cc1c2ncn(CC(=O)c3ccccc3)c(=O)c2nn1C,14.9
21,CNc1cnc(CC2COCCN(Cc3ccccc3)C2)cn1 (centres undefined),9.05
